HTR5A inv ctr: inverse agonist of human HTR5A in OPRM1-OPRD1 counter-screen | HTR5A cell line, luminescence, inverse agonism | inhibition, % at 9.3 µM | 340,000 tested, 0.083% active; in the data active means inhibition mostly above about 23%, no sharp cut-off; inactive means mostly below about 18%;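 further: 0% = cells with DMSO and 100% = no-cell wells with DMSO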
MOR-DOR inv ag: inverse agonists of human mu-delta opioid receptor heterodimerization | P35372+P41143 | 340,000 tested, 0.21% active | inhibition, % at 9.3 µM | cell-based MOR-DOR heterodimer luminescence, inverse agonism | AID 504357; in the data active means inhibition above about 22%, passing the limit was not always enough;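 further: 0% = cells with DMSO and 100% = wells without cells with DMSO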
HTR2A ag: agonists of mouse serotonin 5-HT2A receptor (HTR2A) | P35363 | CHO-K1 mHTR2A beta-arrestin complementation, luminescence; percent of 30 µM serotonin response | activation, % at 7.6 µM | 360,000 tested, 0.66% active;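 active means activation above a run cutoff, the mean activation of all tested compounds plus 3 SD, cut at about 14% in these data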;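 further: 0% = plate median of compound wells and 100% = 30 µM serotonin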
HTR5A ag: activates human HTR5A in OPRM1-OPRD1 agonist counter-screen; P47898; 340,000 tested, 0.61% active; HTR5A agonist assay, luminescence, cell-based; activation, % at 9.3 µM; in the data active means activation mostly above about 9.5%, no sharp cut-off; inactive means mostly below about 7.6%;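 further: 0% = cells with vehicle only and 100% = reference agonist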
MOR-DOR ag: agonists of human mu-delta opioid receptor heterodimerization; P35372+P41143; cells, OPRM1-OPRD1 heterodimerization, luminescence; 340,000 tested, 0.3% active; AID 504326; activation, % at 9.3 µM;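 further: 0% = vehicle-treated cells and 100% = reference agonist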
MOR-DOR ag conf: confirmation of human OPRM1-OPRD1 heterodimerization agonists; shares compounds with MOR-DOR ag; cells, MOR-DOR heterodimerization, luminescence complementation; activation, % at 9.3 µM; 830 tested, 45% active; AID 504904;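 further: 0% = vehicle-treated cells and 100% = reference agonist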
HTR5A ag ctr2: activates human HTR5A in OPRM1-OPRD1 agonist counter-screen; shares compounds with MOR-DOR ag; HTR5A agonist counterscreen, cell luminescence; activation, % at 9.3 µM; 830 tested, 8% active; AID 504905; in the data active means activation above about 17%;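 further: 0% = vehicle-treated cells and 100% = reference agonist response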
Starred values were filed as active, the others as inactive; i = inactive; · = not tested or not shown. Shown are actives, neighbours in structure and some others; about 1.6% of the full set was active somewhere. Unless noted, no stated cut-off is given here; in the data, active means activation above about 18%; inactive means the rest.

SMILES	HTR5A inv ctr	MOR-DOR inv ag	HTR2A ag	HTR5A ag	MOR-DOR ag	MOR-DOR ag conf	HTR5A ag ctr2
Cn1c(NN=O)nc2ccccc21	-12.3	11.2	-5.7	4.8	-1.9	·	·
CC[C@H](OC(C)=O)C(C[C@H](C)N(C)C)(c1ccccc1)c1ccccc1	3.9	i	-3.5	-1.7	220.6*	2.4	51.6*
Clc1ccc(NC2=NCCCS2)cc1Cl	10.6	5.5	5.7	-2.2	-0.9	·	·
CCc1ccc(CN2CCN(Cc3ccc(SC)cc3)CC2)cc1	·	·	-5.8	·	·	·	·
CCN(CC)CCCOC(=O)C(OC(C)C)(c1ccccc1)c1ccccc1	0.1	-6.4	-24.8	-0.2	1.2	·	·
S=C(NCCc1ccccc1)N1Cc2ccccc2-n2nncc2C1	·	·	-6.3	·	·	·	·
CCN(CC)P(=S)(c1c(C)nc2ccccn12)c1c(C)nc2ccccn12	-6.2	-0.3	3.0	2.5	0.1	·	·
CC1=NCCc2c1[nH]c1ccccc21	-40.1	-107.7	4.0	4.6	19.5*	6.2	12.0
C[C@]12CCC3C(CC[C@H]4C[C@H](N)CC[C@]34C)C1CC[C@H]2O (some centres not stated)	13.6	21.0	-4.5	-3.8	-4.6	·	·
CN(C(=O)Cc1ccc(Cl)c(Cl)c1)C(CN1CCCC1)c1cccc(OCC(=O)O)c1 (configuration not stated)	-4.5	-308.2	-0.9	1.2	57.0*	36.9*	-1.1
C[C@@H]1O[C@@H](O[C@H]2C[C@@H](O)[C@]3(CO)[C@H]4[C@H](O)C[C@]5(C)[C@@H](C6=CC(=O)OC6)CC[C@]5(O)[C@@H]4CC[C@]3(O)C2)[C@H](O)[C@H](O)[C@H]1O	-32.8	-386.4	-0.8	30.1*	69.8*	79.4*	6.0
Cc1ccsc1CNCCc1ccc(F)cc1	11.5	7.7	6.8	-3.1	-1.6	·	·
CC12CCC3C(CCC4(O)CC(O)CCC34C=NO)C1(O)CCC2C1=COC(=O)C1 (configuration not stated)	-117.6	-336.6	-1.1	30.7*	76.9*	-0.4	-1.2
CC12CCC3C(CCC4(O)CC(O)CCC34C=O)C1(O)CCC2C1=CC(=O)OC1 (configuration not stated)	-113.3	-404.8	-3.3	29.0*	78.7*	40.6*	23.9*
CN1CC[C@]23c4c5ccc(OC6OC(C(=O)O)[C@@H](O)C(O)[C@H]6O)c4OC2C(O)C=CC3[C@H]1C5 (some centres not stated)	-9.8	-33.6	5.1	4.2	8.4	·	·
CCCCN=C[C@]12CCC(O)CC1(O)CCC1[C@@H]2CC[C@]2(C)[C@H](C3C=CC(=O)O3)CCC12O (some centres not stated)	-122.9	-395.7	5.1	31.4*	71.4*	35.7*	27.1*
Cc1ccccc1-n1c(O)c(C=Nc2ccc(N(C)C)cc2)c(=O)[nH]c1=O	-26.7	-2.8	3.9	6.3	0.6	·	·
COc1cc2c3cc1Oc1cc(ccc1O)C[C@@H]1c4c(cc(OC)c(O)c4Oc4ccc(cc4)C[C@H]3N(C)CC2)CCN1C	-23.4	-189.4	-2.6	11.0	34.2*	64.9*	-3.8
COC(=O)C1=C(c2cccc(OCc3ccccc3)c2)C[C@@H]2CC[C@H]1N2C(=O)NCc1ccc2[nH]ccc2c1	-0.5	11.4	-1.7	0.2	-2.1	·	·
C[C@]12CC[C@H]3[C@@H](CC[C@]4(O)C[C@@H](O)CC[C@]34C=O)[C@@]1(O)CC[C@@H]2C1=CC(=O)OC1	-71.1	-376.0	0.1	19.9	69.5*	0.5	-0.3
C=CCn1c(O)c(C(C)=NCc2cc(OC)cc(OC)c2)c(=O)[nH]c1=O	-2.5	10.1	6.3	1.5	-1.7	·	·
CCOC(=O)C1(CCc2ccccc2)CCN(Cc2ccc(NC(C)=O)cc2)CC1	2.1	i	-2.5	-0.6	292.7*	372.3*	0.3
CC(C)c1ccccc1NC1=NCCCS1	-28.9	13.8	-1.4	10.2	-2.1	·	·
CCOC(=O)C1(CCOc2ccccc2)CCN(Cc2ccc(C)s2)CC1	3.6	-171.2	-3.9	-1.5	32.8*	38.5*	3.4
CCOC(=O)C1(CCc2ccccc2)CCN(Cc2ccc3c(c2)OCCO3)CC1	-12.7	-120.8	-8.9	6.1	24.7*	0.9	4.0
SMILES	HTR5A inv ctr	MOR-DOR inv ag	HTR2A ag	HTR5A ag	MOR-DOR ag	MOR-DOR ag conf	HTR5A ag ctr2
CCC1(CC(C)C)C(=O)NC(=S)NC1=O	10.4	6.6	3.8	-2.7	-1.3	·	·
CCOC(=O)C1(CCc2ccccc2)CCN(C2CCSCC2)CC1	6.7	-10.1	-3.2	-2.7	1.9	·	·
C=C[C@@H]1C[C@@]1(C)[C@@H](NP(=O)(c1ccccc1)c1ccccc1)c1ccccc1	-5.3	10.7	1.5	13.5	-1.9	·	·
O=[N+]([O-])c1ccc(N2CCCCC2)c2ncccc12	-3.8	-7.7	-3.8	1.3	1.5	·	·
CN1C(=O)NC(=O)C(C)(C2=CCCCC2)C1=O (configuration not stated)	-0.3	0.0	-2.2	0.1	0.0	·	·
Cc1cc(-c2ccccc2)cc(C)[n+]1Cc1ccccc1	3.1	-298.5	0.1	3.1	53.1*	0.3	1.3
N#C/C(N)=C(/N)C#N	-20.7	16.7	-1.8	5.0	-3.1	·	·
O=C(c1ccc(-c2ccccc2)c(F)c1)C1CCCN(CCO)C1 (configuration not stated)	-5.5	-23.8	-8.1	2.1	4.2	·	·
C[C@H]1O[C@@H](OC2CC[C@]3(C=O)[C@H]4CC[C@]5(C)[C@@H](C6=CC(=O)OC6)CC[C@]5(O)[C@@H]4CC[C@]3(O)C2)CC2OC(C)(C)OC21 (some centres not stated)	-127.2	-420.2	-0.7	32.8*	72.8*	-2.4	-2.1
CCC(=O)OC(Cc1ccccc1)(c1ccccc1)[C@H](C)CN(C)C (some centres not stated)	-21.7	-325.7	-6.2	9.4	81.0*	79.6*	-5.0
CCOC(=O)C1(CCCc2ccccc2)CCN(C2CCCC2)CC1	7.0	10.5	4.9	-2.6	-2.0	·	·
CN(C)C(CNC(=O)Cc1c(Cl)cccc1Cl)c1ccccc1 (configuration not stated)	-2.6	i	-1.7	0.9	144.6*	1.3	4.2
C[C@]12CCC3C(CCC4=CC(O)CC[C@@]43/C=N/O)C1(O)CCC2C1=CC(=O)OC1 (some centres not stated)	-105.8	-354.9	-0.9	28.9*	69.2*	38.1*	21.6*

From PubChem
